This is an account of results in PubChem BioAssay.

Test [1] can be described thus: small molecules captured by biotinylated probe aFSTL3 – biochemical, small-molecule microarray, fluorescence 635/667, stem cell growth factor project, primary screen (AID 1064).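 Further: measures binding of the biotinylated anti-FSTL3 antibody to printed compounds.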 Conditions: higher = more signal.
Test [2] can be described thus: binders from COS7 lysate, DM2A8 probe, primary screen, torsin A project, cell lysate, small-molecule microarray, fluorescence 635/667 (AID 1065). To be noted: higher = more signal, COS7 lysate expressing mutant human TOR1A.
Test [3] in a line: small molecules captured by biotinylated probe aFGF2 – biochemical, small-molecule microarray, fluorescence 635/667, stem cell growth factor project, primary screen (AID 1067).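 Further: measures binding of biotinylated aFGF2 protein to printed compounds on slides; z-score merges feature fluorescence and signal-to-noise across triplicate slides.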 Conditions: higher = more signal.
Test [4] in a line: small molecules captured by biotinylated probe aFGF10 – biochemical, small-molecule microarray, fluorescence 635/667, stem cell growth factor project, primary screen (AID 1071).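 Further: score merges 667 nm spot intensity and signal to noise from triplicate slides.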 Conditions: higher = more signal.
Test [5] concerns the target Neurogenic locus notch homolog protein 2 (Homo sapiens) (UniProt Q04721). Put plainly: small molecules binding Notch2 protein – biochemical, small-molecule microarray, 635 nm fluorescence, stem cell growth factors, primary screen (AID 1073). To be noted: higher = more signal.
Test [6] deals with Pro-neuregulin-1, membrane-bound isoform (Homo sapiens) (UniProt Q02297). The experiment in a line: small molecules binding neuregulin-1 protein – biochemical, small-molecule microarray, fluorescence 635/667, psychiatric disease protein project, primary screen (AID 1075).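 Further: score combines 667 nm spot fluorescence with signal to noise.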 Conditions: NRG1 binding, 635 nm fluorescence, higher = more signal.
Test [7] relates to Neuregulin-1 EGF-like domain. Put plainly: small molecules binding NRG1 EGF domain – biochemical, small-molecule microarray, 635 nm fluorescence, primary screen (AID 1081).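 Further: binding of the protein to compounds printed on small-molecule microarray slides.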 To be noted: higher = more signal.
Test [8] in a line: FRG1 expression reporter modulators in myotubes – cell-based, C2C12 myotubes, firefly/Renilla luciferase, luminescence, FRG1 inhibition for FSHD, primary screen (AID 1084). Conditions: FRG1 promoter luciferase, higher = more signal, called active from +8 up or from −8 down.
Test [9] is described as follows: small molecules captured by biotinylated probe aFST – biochemical, small-molecule microarray, fluorescence 635/667, stem cell growth factor project, primary screen (AID 1086).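 Further: score merges 667 nm fluorescence with signal-to-noise of each printed compound spot.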 To be noted: higher = more signal.
A short description of test [10]: binders of probe aHhip on microarray, primary screen, stem cell growth factor project, biochemical, small-molecule microarray, fluorescence 635/667 (AID 1087).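 Further: score merges spot fluorescence at 667nm with spot signal to noise ratio.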 To be noted: higher = more signal.
Test [11] concerns PRMT1 (protein arginine N-methyltransferase 1). The experiment in a line: small molecules binding arginine methyltransferase PRMT1 – biochemical, small-molecule microarray, 635 nm fluorescence, primary screen (AID 1088).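 Further: binding of Prmt1 protein to compounds spotted on small-molecule microarray slides.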 To be noted: higher = more signal.
Test [12] can be described thus: growth effects on S. cerevisiae YJM789 – YJM789 clinical isolate, OD600, 24 h, basal, primary screen (AID 1089).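 Further: growth of clinical yeast isolate S. cerevisiae YJM 789 seeded 1000 cells per well; test concentration not given here.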 Conditions: higher = more signal, called active from +8 up or from −8 down.
A short description of test [13]: S. pombe growth modifiers, basal conditions – strain 972, OD600, 24 h, no modulator, primary screen (AID 1090).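 Further: basal condition with compound alone and no growth modifier present; test concentration not given here.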 Conditions: S. pombe 972 growth, higher = more signal, called active from +8 up or from −8 down.
Test [14] in a line: budding yeast growth modifiers under rapamycin – strain BY4716, OD600, 96 h, primary screen (AID 1091). Further: test concentration not given here. Conditions: S. cerevisiae BY4716 + rapamycin, higher = more signal, called active from +8 up or from −8 down.
The target of test [15] is Torsin-1A-interacting protein 2 (Homo sapiens) (UniProt Q8NFQ8). The experiment in a line: small molecules binding lysate-expressed LULL1 – cell lysate, human LULL1 lysate, 635/667 nm fluorescence, primary screen (AID 1092).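 Further: probe is lysate of COS7 cells overexpressing human LULL1; score merges per-feature 667 nm fluorescence with signal-to-noise.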 Conditions: small-molecule microarray, hLULL1 lysate binding, 635 nm fluorescence; higher = more signal.
Test [16] in a line: optical density change of DRC41 E. coli – strain DRC41, OD650, 24 h, E. coli filamentation project, primary screen (AID 1093).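 Further: MC1000 strain lacking acrAB efflux and sulA so SOS filamentation is blocked; test concentration not given here.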 To be noted: E. coli DRC41 growth, higher = more signal, called active from +8 up or from −8 down.
A short description of test [17]: probe aLefty2 binding to arrayed compounds – biochemical, biotinylated probe, 635/667 nm fluorescence, primary screen (AID 1094).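 Further: score merges spot fluorescence near 667 nm with spot signal-to-noise ratio.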 To be noted: small-molecule microarray, higher = more signal.
Test [18] relates to Noggin (protein binding on small-molecule microarray). The experiment in a line: small molecules binding Noggin protein – biochemical, 635/667 nm fluorescence, primary screen (AID 1095).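 Further: score merges 667 nm feature fluorescence with signal to noise over triplicate slides.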 Conditions: 635 nm fluorescence, higher = more signal.
The target of test [19] is Neurogenic locus notch homolog protein 3 (Homo sapiens) (UniProt Q9UM47). Put plainly: small molecules binding NOTCH3 protein – biochemical, 635/667 nm fluorescence, primary screen (AID 1096). Conditions: small-molecule microarray, 635 nm fluorescence, higher = more signal.
Chain of Neurogenic locus notch homolog protein 3 (Homo sapiens) (Q9UM47 whole entry, looked up): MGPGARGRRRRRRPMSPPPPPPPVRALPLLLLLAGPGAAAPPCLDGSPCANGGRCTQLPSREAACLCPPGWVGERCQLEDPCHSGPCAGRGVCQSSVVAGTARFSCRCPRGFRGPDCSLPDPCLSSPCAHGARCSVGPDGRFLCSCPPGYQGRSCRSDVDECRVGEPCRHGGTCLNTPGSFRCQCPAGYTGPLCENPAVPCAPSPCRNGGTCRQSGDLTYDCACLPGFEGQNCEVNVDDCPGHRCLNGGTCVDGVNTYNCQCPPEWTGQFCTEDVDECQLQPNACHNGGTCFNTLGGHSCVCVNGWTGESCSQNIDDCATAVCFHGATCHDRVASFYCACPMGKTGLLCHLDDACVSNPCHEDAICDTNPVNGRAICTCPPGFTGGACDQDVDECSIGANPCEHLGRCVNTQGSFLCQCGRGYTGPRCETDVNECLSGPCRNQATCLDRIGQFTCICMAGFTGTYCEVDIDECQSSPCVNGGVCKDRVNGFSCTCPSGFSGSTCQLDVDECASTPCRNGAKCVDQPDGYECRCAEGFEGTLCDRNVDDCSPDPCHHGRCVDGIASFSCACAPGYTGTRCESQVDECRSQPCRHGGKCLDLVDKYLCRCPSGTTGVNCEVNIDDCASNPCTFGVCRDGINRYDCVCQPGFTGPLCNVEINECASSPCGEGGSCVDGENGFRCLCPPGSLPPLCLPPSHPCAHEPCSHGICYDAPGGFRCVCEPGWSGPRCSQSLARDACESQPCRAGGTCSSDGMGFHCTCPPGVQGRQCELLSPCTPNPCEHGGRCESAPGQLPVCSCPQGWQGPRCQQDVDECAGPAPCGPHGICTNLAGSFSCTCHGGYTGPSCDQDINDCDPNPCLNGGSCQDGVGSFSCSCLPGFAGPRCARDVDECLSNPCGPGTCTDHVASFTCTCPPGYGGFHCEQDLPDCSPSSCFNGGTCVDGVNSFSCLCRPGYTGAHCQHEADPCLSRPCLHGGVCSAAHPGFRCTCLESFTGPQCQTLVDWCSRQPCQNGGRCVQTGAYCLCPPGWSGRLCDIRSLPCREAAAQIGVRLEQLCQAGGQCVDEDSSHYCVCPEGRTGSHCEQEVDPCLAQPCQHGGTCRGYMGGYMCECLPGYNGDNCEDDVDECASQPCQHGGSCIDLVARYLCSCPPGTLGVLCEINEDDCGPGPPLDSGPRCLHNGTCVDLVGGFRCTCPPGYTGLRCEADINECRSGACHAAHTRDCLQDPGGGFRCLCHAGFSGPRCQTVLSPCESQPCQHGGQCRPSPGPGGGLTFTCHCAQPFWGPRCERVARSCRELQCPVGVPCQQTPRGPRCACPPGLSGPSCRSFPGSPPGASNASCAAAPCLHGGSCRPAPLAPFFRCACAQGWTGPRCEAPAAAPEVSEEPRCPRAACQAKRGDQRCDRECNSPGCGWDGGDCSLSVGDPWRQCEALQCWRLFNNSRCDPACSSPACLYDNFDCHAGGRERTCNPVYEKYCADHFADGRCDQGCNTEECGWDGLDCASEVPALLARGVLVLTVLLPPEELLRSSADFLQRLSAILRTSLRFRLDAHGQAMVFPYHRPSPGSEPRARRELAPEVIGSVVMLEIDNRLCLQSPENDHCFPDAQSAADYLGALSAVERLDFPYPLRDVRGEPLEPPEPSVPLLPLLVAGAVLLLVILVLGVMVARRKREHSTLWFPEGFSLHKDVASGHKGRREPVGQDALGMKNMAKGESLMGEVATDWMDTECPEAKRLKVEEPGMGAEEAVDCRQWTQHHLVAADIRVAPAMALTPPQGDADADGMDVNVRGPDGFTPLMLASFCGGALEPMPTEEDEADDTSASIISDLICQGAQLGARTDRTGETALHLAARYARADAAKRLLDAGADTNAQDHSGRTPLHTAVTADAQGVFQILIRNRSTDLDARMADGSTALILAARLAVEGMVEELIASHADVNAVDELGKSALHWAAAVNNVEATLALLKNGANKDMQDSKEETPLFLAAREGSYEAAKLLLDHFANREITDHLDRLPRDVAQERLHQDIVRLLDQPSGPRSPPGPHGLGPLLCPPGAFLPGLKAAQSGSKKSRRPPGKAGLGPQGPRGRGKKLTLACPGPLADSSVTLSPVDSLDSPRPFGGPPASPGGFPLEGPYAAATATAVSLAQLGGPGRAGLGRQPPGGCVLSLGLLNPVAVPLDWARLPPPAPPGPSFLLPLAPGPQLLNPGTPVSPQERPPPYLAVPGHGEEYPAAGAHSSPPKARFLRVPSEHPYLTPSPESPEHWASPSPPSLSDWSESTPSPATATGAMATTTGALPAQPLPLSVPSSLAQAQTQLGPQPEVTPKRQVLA
The nature of test [20]: probe aEGFR binding to arrayed compounds – biochemical, biotinylated probe, 635/667 nm fluorescence, primary screen (AID 1097).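 Further: probe is a biotinylated anti-EGFR antibody binding compounds printed on slides; score combines fluorescence near 667 nm and signal to noise of each spot.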 Conditions: small-molecule microarray, higher = more signal.

The source made the active and inactive calls.

Chain of Neurogenic locus notch homolog protein 2 (Homo sapiens) (Q04721 whole entry, looked up, canonical isoform): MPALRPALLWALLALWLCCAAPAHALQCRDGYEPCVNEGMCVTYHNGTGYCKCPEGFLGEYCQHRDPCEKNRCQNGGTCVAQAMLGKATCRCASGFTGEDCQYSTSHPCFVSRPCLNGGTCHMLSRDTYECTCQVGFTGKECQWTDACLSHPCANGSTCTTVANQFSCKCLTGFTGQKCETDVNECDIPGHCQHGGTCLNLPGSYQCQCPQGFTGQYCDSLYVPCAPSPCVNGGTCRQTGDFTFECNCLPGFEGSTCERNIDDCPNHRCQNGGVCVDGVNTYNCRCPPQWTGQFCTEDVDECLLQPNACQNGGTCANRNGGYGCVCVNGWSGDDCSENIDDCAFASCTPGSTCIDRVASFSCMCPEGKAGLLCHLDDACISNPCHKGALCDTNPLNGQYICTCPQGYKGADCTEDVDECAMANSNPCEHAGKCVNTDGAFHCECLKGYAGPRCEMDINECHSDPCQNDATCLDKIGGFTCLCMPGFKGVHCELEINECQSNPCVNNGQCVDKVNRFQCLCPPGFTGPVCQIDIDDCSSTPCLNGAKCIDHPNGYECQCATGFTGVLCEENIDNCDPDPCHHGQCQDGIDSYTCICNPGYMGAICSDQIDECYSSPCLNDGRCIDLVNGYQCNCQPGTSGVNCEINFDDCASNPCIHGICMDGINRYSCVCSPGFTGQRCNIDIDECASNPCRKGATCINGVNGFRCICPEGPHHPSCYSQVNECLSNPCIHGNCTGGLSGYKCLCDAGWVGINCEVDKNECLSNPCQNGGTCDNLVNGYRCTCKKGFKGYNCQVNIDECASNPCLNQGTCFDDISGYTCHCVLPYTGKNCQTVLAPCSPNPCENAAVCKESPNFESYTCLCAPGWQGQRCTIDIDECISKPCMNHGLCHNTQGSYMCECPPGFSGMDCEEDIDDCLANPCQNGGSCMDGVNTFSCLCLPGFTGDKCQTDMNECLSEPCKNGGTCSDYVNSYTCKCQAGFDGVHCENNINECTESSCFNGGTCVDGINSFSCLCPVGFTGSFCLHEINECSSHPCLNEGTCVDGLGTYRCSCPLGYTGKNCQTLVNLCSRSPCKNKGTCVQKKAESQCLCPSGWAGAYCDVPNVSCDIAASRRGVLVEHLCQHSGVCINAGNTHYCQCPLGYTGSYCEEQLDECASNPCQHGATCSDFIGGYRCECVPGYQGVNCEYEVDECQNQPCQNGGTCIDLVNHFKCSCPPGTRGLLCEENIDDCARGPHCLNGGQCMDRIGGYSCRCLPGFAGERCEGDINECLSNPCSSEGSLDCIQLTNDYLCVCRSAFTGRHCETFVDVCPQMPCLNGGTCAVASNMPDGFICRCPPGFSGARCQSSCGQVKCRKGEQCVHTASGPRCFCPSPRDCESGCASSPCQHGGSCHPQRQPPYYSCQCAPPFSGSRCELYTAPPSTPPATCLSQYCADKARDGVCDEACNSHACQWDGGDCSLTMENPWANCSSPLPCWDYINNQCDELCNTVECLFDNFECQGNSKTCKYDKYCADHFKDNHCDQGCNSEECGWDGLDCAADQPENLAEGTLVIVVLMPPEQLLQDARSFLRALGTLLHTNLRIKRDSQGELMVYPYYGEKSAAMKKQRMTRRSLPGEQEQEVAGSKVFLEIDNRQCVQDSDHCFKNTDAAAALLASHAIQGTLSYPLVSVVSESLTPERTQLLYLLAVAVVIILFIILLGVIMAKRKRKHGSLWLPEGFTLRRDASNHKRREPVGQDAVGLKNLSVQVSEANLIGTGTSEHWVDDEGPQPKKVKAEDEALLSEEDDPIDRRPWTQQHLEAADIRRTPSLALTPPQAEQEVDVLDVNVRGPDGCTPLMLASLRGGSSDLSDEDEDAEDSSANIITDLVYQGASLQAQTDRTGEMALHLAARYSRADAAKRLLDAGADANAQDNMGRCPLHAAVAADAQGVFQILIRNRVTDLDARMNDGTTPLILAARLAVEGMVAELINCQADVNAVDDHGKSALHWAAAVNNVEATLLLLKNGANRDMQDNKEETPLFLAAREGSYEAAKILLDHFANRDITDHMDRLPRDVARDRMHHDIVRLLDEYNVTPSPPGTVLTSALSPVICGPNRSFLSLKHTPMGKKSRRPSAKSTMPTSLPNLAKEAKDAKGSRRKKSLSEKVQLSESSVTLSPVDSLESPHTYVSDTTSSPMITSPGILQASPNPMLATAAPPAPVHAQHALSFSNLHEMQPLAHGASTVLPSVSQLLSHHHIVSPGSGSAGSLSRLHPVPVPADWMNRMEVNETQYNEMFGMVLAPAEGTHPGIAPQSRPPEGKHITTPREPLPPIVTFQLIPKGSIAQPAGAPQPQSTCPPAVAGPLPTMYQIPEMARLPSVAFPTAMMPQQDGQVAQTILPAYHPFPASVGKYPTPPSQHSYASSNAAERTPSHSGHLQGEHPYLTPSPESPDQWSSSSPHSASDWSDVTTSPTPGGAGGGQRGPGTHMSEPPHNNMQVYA

On to `COc1ccc(NN2C(C(O)c3cc(OC)c(OC)c(OC)c3)C=CC3C(=O)N(C4CCCCC4)C(=O)C32)cc1` (stereo not given), for which the composite z-score in test [1] was 0.833; in test [2], -0.194; in test [3] it was 0.123; in test [4], 0.767; in test [5], 1.63; in test [6], 1.09. Moreover, the composite z-score was 1.07 in test [7]; 1.51 in test [9]; 0.0734 in test [10]; 0.544 in [11]; 2.87 in [15]; 0.358 in test [17]. Besides, the values for the composite z-score in test [18], in [19] and in test [20] were 0.116, 1.08 and 0.142, respectively. The z-score in test [8] is 1.02 (inactive); in test [12] it was 0.199 (inactive); in [13], 0.966 (inactive); in test [14], 0.169 (inactive); in test [16] it was -0.319 (inactive).

As to `CO[C@@H]1COC(=O)[C@H](COCc2ccccc2)NC(=O)CC=C[C@@H](C)[C@H](OC)COC(=O)[C@H](COCc2ccccc2)NC(=O)CC=C[C@H]1C`, the composite z-score in test [1] was -0.594; in test [2] it was 0.334; in test [3], -0.138; in test [4] it was -0.0596; in [5], 0.0136; in [6] it was 0.567. The composite z-score in test [7] was -0.618; in [9], -0.0224; in test [10], -0.0994; in test [11] it was 0.0472; in test [15], -0.0267; in test [17] it was -0.226. Besides, the composite z-score in test [18] is 0.63; in test [19], -0.511; in test [20], -0.0605. In addition, the z-score was -0.496 (inactive) in [8]; 0.982 (inactive) in test [12]; -0.371 (inactive) in test [13]; 0.921 (inactive) in test [14]; -0.405 (inactive) in [16].

In the case of `O=C(O)[C@@H]1Cc2c([nH]c3ccccc23)[C@@H](c2ccccc2)N1`, the composite z-score in test [1] was -0.675; in [2], -0.15; in [3] it was -0.109; in test [4] it was 0.35; in test [5], 0.464; in test [6] it was 0.144. Moreover, the composite z-score in [7] was 0.125; in [9] it was 0.084; in test [10] it was -0.0522; in [11], -0.645; in test [15], 0.249; in test [17], -0.106. Besides, the composite z-score in test [18] is 0.483; in [19] it was 0.46; in [20], -0.046. Moreover, the z-score was -0.608 (inactive) in test [8]; -0.0524 (inactive) in test [12]; -0.474 (inactive) in test [13]; -0.731 (inactive) in test [14]; 0.294 (inactive) in [16].

In the case of `COc1cc2c(cc1OC)CN(C(=O)[C@@H]1[C@H]3C(=O)O[C@H](c4ccccc4)[C@H](c4ccccc4)N3[C@H](c3ccccc3OCCO)[C@@]13C(=O)Nc1ccccc13)CC2`, the composite z-score in [1] is -1.08; in test [2] it was 1.04; in test [3] it was -0.148; in test [4], 0.575; in test [5] it was 0.803; in [6], 1.39. In addition, the composite z-score is 1.18 in test [7]; -0.44 in test [9]; -0.702 in test [10]; 1.55 in test [11]; 1.76 in test [15]; -0.301 in test [17]. The composite z-score is 0.208 in test [18], 1.05 in [19] and -0.198 in test [20]. Also, the z-score is -0.268 (inactive) in test [8]; 2.39 (inactive) in test [12]; 1.19 (inactive) in test [13]; 5.58 (inactive) in test [14]; 1.92 (inactive) in test [16].

In the case of `C[C@H]1COC(=O)[C@@H]2CCCN2C(=O)[C@@H](C)COC(=O)[C@@H]2CCCN2C1=O`, the composite z-score is -0.295 in test [1]; 0.491 in test [2]; -0.163 in test [3]; 0.0646 in [4]; 0.415 in test [5]; -0.567 in test [6]. The composite z-score in test [7] was -0.436; in [9], -0.041; in [10], -0.134; in test [11] it was -0.8; in test [15], -0.863; in [17], -0.175. In addition, the composite z-score in test [18] is 0.381; in test [19], -0.493; in test [20] it was -0.071. Moreover, the z-score is -3.16 (inactive) in test [8]; -0.173 (inactive) in test [12]; -0.649 (inactive) in test [13]; -1.65 (inactive) in test [14]; 0.493 (inactive) in test [16].
